Assay results taken from PubChem BioAssay.
Calls of active or inactive are those of the source.

Tests used:
[1] = system: PRMT1 (protein arginine N-methyltransferase 1); assay: small molecules binding arginine methyltransferase PRMT1 – biochemical, small-molecule microarray, 635 nm fluorescence, primary screen (AID 1088); details: higher = more signal;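 also: binding of Prmt1 protein to compounds spotted on small-molecule microarray slides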
[2] = growth effects on S. cerevisiae YJM789 – YJM789 clinical isolate, OD600, 24 h, basal, primary screen (AID 1089); details: higher = more signal, called active from +8 up or from −8 down;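 also: growth of clinical yeast isolate S. cerevisiae YJM 789 seeded 1000 cells per well; test concentration not given here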
[3] = S. pombe growth modifiers, basal conditions – strain 972, OD600, 24 h, no modulator, primary screen (AID 1090);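 also: basal condition with compound alone and no growth modifier present; test concentration not given here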; details: S. pombe 972 growth, higher = more signal, called active from +8 up or from −8 down
[4] = budding yeast growth modifiers under rapamycin – strain BY4716, OD600, 96 h, primary screen (AID 1091); also: test concentration not given here; details: S. cerevisiae BY4716 + rapamycin, higher = more signal, called active from +8 up or from −8 down
[5] = target: Torsin-1A-interacting protein 2 (Homo sapiens) (UniProt Q8NFQ8); assay: small molecules binding lysate-expressed LULL1 – cell lysate, human LULL1 lysate, 635/667 nm fluorescence, primary screen (AID 1092); details: small-molecule microarray, hLULL1 lysate binding, 635 nm fluorescence; higher = more signal;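 also: probe is lysate of COS7 cells overexpressing human LULL1; score merges per-feature 667 nm fluorescence with signal-to-noise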
Chain of Torsin-1A-interacting protein 2 (Homo sapiens) (Q8NFQ8 whole entry, looked up): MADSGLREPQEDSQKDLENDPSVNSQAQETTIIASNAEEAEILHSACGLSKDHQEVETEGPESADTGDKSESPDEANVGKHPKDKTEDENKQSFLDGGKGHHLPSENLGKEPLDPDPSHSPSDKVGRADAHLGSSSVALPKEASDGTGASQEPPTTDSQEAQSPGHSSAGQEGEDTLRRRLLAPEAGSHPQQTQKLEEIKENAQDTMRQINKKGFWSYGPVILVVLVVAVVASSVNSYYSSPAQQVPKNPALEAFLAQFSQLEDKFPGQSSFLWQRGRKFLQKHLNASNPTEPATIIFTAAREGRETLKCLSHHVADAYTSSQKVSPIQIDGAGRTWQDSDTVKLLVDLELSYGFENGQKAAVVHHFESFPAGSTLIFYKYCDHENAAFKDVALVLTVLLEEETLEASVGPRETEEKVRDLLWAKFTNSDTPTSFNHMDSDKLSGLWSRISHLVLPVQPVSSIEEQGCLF

[6] = optical density change of DRC41 E. coli – strain DRC41, OD650, 24 h, E. coli filamentation project, primary screen (AID 1093);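 also: MC1000 strain lacking acrAB efflux and sulA so SOS filamentation is blocked; test concentration not given here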; details: E. coli DRC41 growth, higher = more signal, called active from +8 up or from −8 down
[7] = probe aLefty2 binding to arrayed compounds – biochemical, biotinylated probe, 635/667 nm fluorescence, primary screen (AID 1094); details: small-molecule microarray, higher = more signal;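 also: score merges spot fluorescence near 667 nm with spot signal-to-noise ratio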
[8] = system: Noggin (protein binding on small-molecule microarray); assay: small molecules binding Noggin protein – biochemical, 635/667 nm fluorescence, primary screen (AID 1095); details: 635 nm fluorescence, higher = more signal;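 also: score merges 667 nm feature fluorescence with signal to noise over triplicate slides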
[9] = target: Neurogenic locus notch homolog protein 3 (Homo sapiens) (UniProt Q9UM47); assay: small molecules binding NOTCH3 protein – biochemical, 635/667 nm fluorescence, primary screen (AID 1096); details: small-molecule microarray, 635 nm fluorescence, higher = more signal
Chain of Neurogenic locus notch homolog protein 3 (Homo sapiens) (Q9UM47 whole entry, looked up): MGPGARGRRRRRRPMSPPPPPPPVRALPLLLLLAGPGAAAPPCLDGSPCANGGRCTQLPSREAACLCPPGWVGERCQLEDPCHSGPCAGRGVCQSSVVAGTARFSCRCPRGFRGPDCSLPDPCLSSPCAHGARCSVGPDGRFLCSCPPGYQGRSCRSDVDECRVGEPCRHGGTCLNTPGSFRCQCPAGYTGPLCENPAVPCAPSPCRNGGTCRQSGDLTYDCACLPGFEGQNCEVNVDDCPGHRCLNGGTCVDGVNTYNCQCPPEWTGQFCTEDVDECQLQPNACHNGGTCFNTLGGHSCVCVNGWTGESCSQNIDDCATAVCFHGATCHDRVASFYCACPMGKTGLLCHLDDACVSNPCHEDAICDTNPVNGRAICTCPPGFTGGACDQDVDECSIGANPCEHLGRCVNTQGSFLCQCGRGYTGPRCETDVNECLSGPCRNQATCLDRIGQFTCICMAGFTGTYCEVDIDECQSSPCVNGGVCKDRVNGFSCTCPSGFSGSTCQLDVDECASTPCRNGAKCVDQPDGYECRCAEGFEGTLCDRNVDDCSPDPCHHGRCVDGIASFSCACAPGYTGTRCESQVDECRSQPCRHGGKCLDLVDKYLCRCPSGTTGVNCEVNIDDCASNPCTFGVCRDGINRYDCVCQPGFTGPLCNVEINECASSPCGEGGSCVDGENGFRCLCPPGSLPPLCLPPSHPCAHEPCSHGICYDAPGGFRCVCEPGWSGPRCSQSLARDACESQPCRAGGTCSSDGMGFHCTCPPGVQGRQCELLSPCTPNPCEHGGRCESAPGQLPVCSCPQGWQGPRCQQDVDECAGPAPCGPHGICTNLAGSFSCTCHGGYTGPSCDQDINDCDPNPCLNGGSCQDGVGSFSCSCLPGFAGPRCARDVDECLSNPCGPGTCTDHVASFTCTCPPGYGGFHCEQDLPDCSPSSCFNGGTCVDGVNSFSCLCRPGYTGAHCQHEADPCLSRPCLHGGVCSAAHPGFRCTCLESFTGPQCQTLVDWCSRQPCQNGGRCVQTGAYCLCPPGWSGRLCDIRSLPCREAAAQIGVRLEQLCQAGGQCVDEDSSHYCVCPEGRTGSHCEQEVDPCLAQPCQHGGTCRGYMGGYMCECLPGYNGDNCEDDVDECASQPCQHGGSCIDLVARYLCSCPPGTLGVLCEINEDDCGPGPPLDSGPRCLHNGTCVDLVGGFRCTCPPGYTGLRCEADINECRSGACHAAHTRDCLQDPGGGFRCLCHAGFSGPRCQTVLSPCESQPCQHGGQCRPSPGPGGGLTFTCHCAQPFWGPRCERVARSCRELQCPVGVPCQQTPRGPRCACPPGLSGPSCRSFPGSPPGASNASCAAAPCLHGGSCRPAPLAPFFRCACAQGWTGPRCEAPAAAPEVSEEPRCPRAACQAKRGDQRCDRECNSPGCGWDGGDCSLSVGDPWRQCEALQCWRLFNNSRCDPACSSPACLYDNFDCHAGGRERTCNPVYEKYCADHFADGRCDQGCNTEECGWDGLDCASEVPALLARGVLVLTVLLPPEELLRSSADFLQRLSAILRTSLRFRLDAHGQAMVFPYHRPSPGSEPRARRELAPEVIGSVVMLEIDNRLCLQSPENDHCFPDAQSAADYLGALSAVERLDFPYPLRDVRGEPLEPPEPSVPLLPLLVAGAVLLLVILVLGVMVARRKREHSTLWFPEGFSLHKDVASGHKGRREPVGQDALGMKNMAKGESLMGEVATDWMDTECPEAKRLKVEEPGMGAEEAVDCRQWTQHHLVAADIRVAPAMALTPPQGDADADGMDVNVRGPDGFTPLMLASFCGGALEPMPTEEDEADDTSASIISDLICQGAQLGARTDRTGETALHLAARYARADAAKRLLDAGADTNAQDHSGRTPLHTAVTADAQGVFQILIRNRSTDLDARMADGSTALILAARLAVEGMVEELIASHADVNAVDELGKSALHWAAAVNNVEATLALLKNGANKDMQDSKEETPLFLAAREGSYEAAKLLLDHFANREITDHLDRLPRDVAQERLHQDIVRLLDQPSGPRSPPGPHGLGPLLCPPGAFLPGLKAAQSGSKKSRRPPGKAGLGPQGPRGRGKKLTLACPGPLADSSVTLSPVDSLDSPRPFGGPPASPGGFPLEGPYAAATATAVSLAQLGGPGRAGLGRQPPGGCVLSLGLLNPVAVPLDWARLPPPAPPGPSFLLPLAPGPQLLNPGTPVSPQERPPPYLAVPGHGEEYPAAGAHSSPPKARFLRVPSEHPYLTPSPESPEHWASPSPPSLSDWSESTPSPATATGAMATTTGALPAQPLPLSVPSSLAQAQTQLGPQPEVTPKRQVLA

[10] = probe aEGFR binding to arrayed compounds – biochemical, biotinylated probe, 635/667 nm fluorescence, primary screen (AID 1097); details: small-molecule microarray, higher = more signal;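 also: probe is a biotinylated anti-EGFR antibody binding compounds printed on slides; score combines fluorescence near 667 nm and signal to noise of each spot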
[11] = system: Plasmodium falciparum Sir2 (PF13_0152, Sir2A); assay: Plasmodium falciparum Sir2A binding compounds – biochemical, small-molecule microarray, 635 nm fluorescence, primary screen (AID 1098); details: fluorescence 635 nm, higher = more signal;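 also: score merges spot fluorescence intensity with its signal-to-noise ratio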
[12] = probe aDKK1 binding to arrayed compounds – biochemical, biotinylated probe, 635/667 nm fluorescence, primary screen (AID 1099); details: small-molecule microarray, higher = more signal;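 also: score merges 667nm spot fluorescence with signal to noise across triplicate slides; reference of the scale not given here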
[13] = probe aCHRDL2 binding to arrayed compounds – biochemical, biotinylated probe, 635/667 nm fluorescence, primary screen (AID 1100); details: small-molecule microarray, higher = more signal
[14] = change in splice reporter luminescence, either direction, cell-based, HEK293, spliceosome inhibition project, primary screen (AID 1101); details: HEK293 splicing luciferase reporter, 24 h, higher = more signal, called active from +8 up or from −8 down;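 also: HEK293 cells carrying a splicing-competent luciferase reporter gene; test concentration not given here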
[15] = target: Fibroblast growth factor 10 (Homo sapiens) (UniProt O15520); assay: compounds binding fibroblast growth factor 10 – biochemical, small-molecule microarray, 635 nm fluorescence, primary screen (AID 1102); details: FGF10 binding, fluorescence 635 nm, higher = more signal
Chain of Fibroblast growth factor 10 (Homo sapiens) (O15520 whole entry, looked up): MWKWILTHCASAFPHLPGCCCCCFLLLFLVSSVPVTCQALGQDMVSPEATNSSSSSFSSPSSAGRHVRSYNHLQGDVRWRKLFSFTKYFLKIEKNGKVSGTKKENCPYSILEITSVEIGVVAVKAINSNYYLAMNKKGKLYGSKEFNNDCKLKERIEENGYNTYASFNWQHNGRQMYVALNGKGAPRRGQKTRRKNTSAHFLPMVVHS

[16] = system: glycogen synthase kinase-3 (GSK3A per assay name; protocol says GSK3B); assay: compounds binding glycogen synthase kinase-3 – biochemical, small-molecule microarray, 635 nm fluorescence, GSK3A, primary screen (AID 1103); details: fluorescence 635 nm, higher = more signal; also: the record names both GSK3A and GSK3B
[17] = target: Epidermal growth factor receptor (Homo sapiens) (UniProt P00533); assay: compounds binding epidermal growth factor receptor – biochemical, small-molecule microarray, 635 nm fluorescence, primary screen (AID 1104); details: EGFR binding, higher = more signal;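 also: score merges 667 nm emission intensity with spot signal to noise over triplicate slides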
Chain of Epidermal growth factor receptor (Homo sapiens) (P00533 whole entry, looked up): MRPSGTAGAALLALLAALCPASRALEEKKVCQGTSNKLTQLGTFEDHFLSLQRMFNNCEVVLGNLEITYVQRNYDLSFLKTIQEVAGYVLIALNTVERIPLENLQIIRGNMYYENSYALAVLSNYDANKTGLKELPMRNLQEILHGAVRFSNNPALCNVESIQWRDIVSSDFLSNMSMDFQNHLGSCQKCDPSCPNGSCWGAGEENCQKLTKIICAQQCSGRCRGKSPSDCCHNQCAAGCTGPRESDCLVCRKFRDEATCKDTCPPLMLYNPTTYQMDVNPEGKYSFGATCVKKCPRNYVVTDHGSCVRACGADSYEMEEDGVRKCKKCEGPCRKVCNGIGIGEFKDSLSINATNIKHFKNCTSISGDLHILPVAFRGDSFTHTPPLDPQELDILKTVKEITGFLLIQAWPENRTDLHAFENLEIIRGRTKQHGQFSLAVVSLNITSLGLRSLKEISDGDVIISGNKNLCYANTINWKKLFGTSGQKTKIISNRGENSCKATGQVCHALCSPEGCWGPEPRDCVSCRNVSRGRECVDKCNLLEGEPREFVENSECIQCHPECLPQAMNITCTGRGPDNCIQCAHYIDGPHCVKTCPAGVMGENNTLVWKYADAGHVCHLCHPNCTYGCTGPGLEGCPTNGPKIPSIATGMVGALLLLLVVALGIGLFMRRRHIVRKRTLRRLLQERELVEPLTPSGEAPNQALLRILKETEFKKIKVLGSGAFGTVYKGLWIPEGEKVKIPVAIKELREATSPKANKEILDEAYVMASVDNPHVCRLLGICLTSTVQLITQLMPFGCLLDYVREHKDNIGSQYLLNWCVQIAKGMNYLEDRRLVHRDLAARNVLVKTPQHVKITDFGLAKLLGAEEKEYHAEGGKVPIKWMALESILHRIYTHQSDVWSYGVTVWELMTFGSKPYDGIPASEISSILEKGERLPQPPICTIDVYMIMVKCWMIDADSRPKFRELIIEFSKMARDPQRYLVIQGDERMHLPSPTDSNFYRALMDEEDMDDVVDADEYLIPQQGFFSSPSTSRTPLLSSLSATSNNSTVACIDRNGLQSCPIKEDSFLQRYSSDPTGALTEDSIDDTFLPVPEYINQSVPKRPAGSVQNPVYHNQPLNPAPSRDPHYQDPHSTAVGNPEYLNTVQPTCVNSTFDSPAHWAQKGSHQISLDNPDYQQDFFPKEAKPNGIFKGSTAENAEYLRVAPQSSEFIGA

[18] = target: Follistatin-related protein 3 (Homo sapiens) (UniProt O95633); assay: compounds binding follistatin-related protein 3 – biochemical, small-molecule microarray, 635 nm fluorescence, primary screen (AID 1105); details: FSTL3 binding, higher = more signal;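 also: score merges emission near 667 nm and signal to noise per printed spot across three slides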
Chain of Follistatin-related protein 3 (Homo sapiens) (O95633 whole entry, looked up): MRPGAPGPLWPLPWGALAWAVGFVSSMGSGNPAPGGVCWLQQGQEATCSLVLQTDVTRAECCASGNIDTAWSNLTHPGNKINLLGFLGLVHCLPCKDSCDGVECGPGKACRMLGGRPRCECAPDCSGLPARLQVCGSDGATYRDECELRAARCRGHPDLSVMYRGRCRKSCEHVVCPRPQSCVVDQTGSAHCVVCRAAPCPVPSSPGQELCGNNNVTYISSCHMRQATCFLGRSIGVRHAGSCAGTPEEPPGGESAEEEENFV

[19] = target: Dickkopf-related protein 1 (Homo sapiens) (UniProt O94907); assay: small molecules binding DKK1 protein – biochemical, small-molecule microarray, 635 nm fluorescence scan, primary screen (AID 1106); details: higher = more signal;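 also: score merges emission near 667 nm with signal to noise over three replicate slides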
Chain of Dickkopf-related protein 1 (Homo sapiens) (O94907 whole entry, looked up): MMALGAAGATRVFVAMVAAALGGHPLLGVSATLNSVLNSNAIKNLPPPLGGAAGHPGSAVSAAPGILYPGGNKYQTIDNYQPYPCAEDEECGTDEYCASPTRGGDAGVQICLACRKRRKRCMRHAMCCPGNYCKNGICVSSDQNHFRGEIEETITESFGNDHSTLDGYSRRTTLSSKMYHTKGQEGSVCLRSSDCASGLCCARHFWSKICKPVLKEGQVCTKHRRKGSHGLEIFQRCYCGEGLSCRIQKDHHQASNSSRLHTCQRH

[20] = system: Inhibin beta A chain (activin A); assay: small molecules binding activin A – biochemical, small-molecule microarray, 635 nm fluorescence scan, primary screen (AID 1107); details: INHBA, higher = more signal;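 also: mouse activin A protein probed at 4.33 µg/mL on printed slides; score merges bound-protein fluorescence near 667 nm with spot signal-to-noise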

## O=C1C2C=CC(C(O)c3cccc(O)c3)N(Nc3ccc([N+](=O)[O-])cc3)C2C(=O)N1c1ccccc1 (stereo not given)
[1]
  composite z-score: 0.622
[2]
  z-score: 0.706 (inactive)
[3]
  z-score: 0.667 (inactive)
[4]
  z-score: 1.3 (inactive)
[5]
  composite z-score: 1.87
[6]
  z-score: 0.404 (inactive)
[7]
  composite z-score: -0.021
[8]
  composite z-score: 0.196
[9]
  composite z-score: 0.715
[10]
  composite z-score: -0.0041
[11]
  composite z-score: 0.367
[12]
  composite z-score: 0.158
[13]
  composite z-score: 0.451
[14]
  z-score: 0.663 (inactive)
[15]
  composite z-score: 1.07
[16]
  composite z-score: 0.672
[17]
  composite z-score: 0.254
[18]
  composite z-score: 0.444
[19]
  composite z-score: 0.239
[20]
  composite z-score: 0.199

## N[C@@H](Cc1ccccc1)C(=O)NCc1cn(Cc2ccccc2)nn1
[1]
  composite z-score: 0.05
[2]
  z-score: 0.246 (inactive)
[3]
  z-score: -0.572 (inactive)
[4]
  z-score: -1.05 (inactive)
[5]
  composite z-score: -0.183
[6]
  z-score: 0.78 (inactive)
[7]
  composite z-score: 0.0582
[8]
  composite z-score: 0.465
[9]
  composite z-score: -0.005
[10]
  composite z-score: 0.0282
[11]
  composite z-score: -0.522
[12]
  composite z-score: 0.0195
[13]
  composite z-score: -0.283
[14]
  z-score: 0.0702 (inactive)
[15]
  composite z-score: 0.735
[16]
  composite z-score: 0.179
[17]
  composite z-score: 0.113
[18]
  composite z-score: 0.594
[19]
  composite z-score: 0.545
[20]
  composite z-score: 0.85

## O=C(O)[C@@H]1[C@@H]2C(=O)N(c3ccccc3)C(=O)[C@@H]2C[C@@H]1Sc1ccccc1
[1]
  composite z-score: -1.41
[2]
  z-score: 0.752 (inactive)
[3]
  z-score: 1.68 (inactive)
[4]
  z-score: 1.53 (inactive)
[5]
  composite z-score: 0.758
[6]
  z-score: -0.686 (inactive)
[7]
  composite z-score: 0.251
[8]
  composite z-score: -1.71
[9]
  composite z-score: -1.56
[10]
  composite z-score: 0.196
[11]
  composite z-score: 1.61
[12]
  composite z-score: 0.638
[13]
  composite z-score: 0.519
[14]
  z-score: 0.393 (inactive)
[15]
  composite z-score: -0.694
[16]
  composite z-score: -1.74
[17]
  composite z-score: -0.498
[18]
  composite z-score: -0.852
[19]
  composite z-score: -1.19
[20]
  composite z-score: 0.656

## NC(=O)NCC#Cc1ccc2c(c1)[C@]1(C(=O)N2)[C@H](C(=O)N2CCN(c3ncccn3)CC2)[C@H]2C(=O)O[C@H](c3ccccc3)[C@H](c3ccccc3)N2[C@@H]1c1ccc(O)cc1
[1]
  composite z-score: 1.33
[2]
  z-score: 0.541 (inactive)
[3]
  z-score: -0.281 (inactive)
[4]
  z-score: 0.971 (inactive)
[5]
  composite z-score: 0.828
[6]
  z-score: -0.653 (inactive)
[7]
  composite z-score: 0.109
[8]
  composite z-score: 0.517
[9]
  composite z-score: 1.08
[10]
  composite z-score: 0.0283
[11]
  composite z-score: 0.615
[12]
  composite z-score: 0.287
[13]
  composite z-score: 0.208
[14]
  z-score: -0.534 (inactive)
[15]
  composite z-score: 1.21
[16]
  composite z-score: -0.0752
[17]
  composite z-score: 0.755
[18]
  composite z-score: 1.41
[19]
  composite z-score: 0.704
[20]
  composite z-score: -0.131

## CC(C)=C1C(=O)C(c2ccccc2)=C2CN3C(=O)N(CCc4ccccc4)C(=O)[C@]3(Cc3ccc(C(F)(F)F)cc3)[C@H]21
[1]
  composite z-score: -0.555
[2]
  z-score: -0.117 (inactive)
[3]
  z-score: 1.38 (inactive)
[4]
  z-score: 0.812 (inactive)
[5]
  composite z-score: 2.45
[6]
  z-score: -1.48 (inactive)
[7]
  composite z-score: 0.01
[8]
  composite z-score: -1.08
[9]
  composite z-score: 0.245
[10]
  composite z-score: -0.139
[11]
  composite z-score: 1.04
[12]
  composite z-score: 1.18
[13]
  composite z-score: 1.3
[14]
  z-score: 0.0205 (inactive)
[15]
  composite z-score: -0.649
[16]
  composite z-score: -0.0628
[17]
  composite z-score: -1.22
[18]
  composite z-score: 0.13
[19]
  composite z-score: -1.7
[20]
  composite z-score: 0.877
